Assay outcomes: PubChem BioAssay, National Center for Advancing Translational Sciences (NCATS)
hERG WT inh = KCNH2 (human, wildtype) channel inhibition. Q12809. U2OS, BacMam KCNH2, thallium flux FluxOr; stronger effect = lower value. activity change, % at 1.84 µM. actives 0.37% (n = 340,000);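 active = maximum activity change below -70%; inconclusive = maximum activity change between -70% and -50%; inactive = maximum activity change above -50%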; note: % is set by controls: 0 for no effect and ±100 for the full control effect
Target sequence (Q12809 whole entry, looked up): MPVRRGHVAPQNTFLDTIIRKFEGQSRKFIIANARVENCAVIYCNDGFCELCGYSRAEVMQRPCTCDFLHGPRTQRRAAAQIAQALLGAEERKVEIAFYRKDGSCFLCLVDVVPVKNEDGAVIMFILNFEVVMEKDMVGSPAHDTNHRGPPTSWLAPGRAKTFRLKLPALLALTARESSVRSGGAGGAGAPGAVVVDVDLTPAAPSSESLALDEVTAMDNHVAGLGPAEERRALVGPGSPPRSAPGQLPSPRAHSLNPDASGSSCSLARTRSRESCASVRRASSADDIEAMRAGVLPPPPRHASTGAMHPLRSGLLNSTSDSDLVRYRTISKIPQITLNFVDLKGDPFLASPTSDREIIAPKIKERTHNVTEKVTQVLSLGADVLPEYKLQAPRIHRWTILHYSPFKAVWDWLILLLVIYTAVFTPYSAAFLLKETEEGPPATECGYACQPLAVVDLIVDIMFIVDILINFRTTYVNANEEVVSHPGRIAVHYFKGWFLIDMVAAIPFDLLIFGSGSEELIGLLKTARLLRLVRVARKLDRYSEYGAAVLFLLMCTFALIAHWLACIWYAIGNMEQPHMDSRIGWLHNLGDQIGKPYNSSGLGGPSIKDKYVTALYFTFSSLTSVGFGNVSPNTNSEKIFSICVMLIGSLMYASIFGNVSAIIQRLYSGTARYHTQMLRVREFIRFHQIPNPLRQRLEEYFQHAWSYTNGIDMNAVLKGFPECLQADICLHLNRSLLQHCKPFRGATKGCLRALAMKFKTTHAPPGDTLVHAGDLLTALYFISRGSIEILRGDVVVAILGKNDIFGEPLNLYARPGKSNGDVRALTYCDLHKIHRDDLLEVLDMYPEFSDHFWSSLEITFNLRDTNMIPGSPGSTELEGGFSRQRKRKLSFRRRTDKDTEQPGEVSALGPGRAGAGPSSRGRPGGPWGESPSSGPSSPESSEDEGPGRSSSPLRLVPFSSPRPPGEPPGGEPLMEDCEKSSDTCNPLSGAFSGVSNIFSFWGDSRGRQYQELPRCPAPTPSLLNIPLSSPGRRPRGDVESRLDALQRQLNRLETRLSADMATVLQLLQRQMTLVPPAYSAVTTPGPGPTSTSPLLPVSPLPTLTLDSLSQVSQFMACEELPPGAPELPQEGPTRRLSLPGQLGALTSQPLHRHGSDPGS
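U2OS cells were transduced with wild-type KCNH2 virus (2.03 x 10^8 / mL) for 4 h at room temperature, then cultured overnight at 37 C. Thallium flux was read with FluxOr dye. Rate constants were normalized to DMSO controls.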
KCNH2 3.1 inh = inhibitors of human KCNH2 3.1 potassium channel isoform. U2OS KCNH2 3.1, thallium flux FluxOr; stronger effect = lower value. activity change, % (tested at about 1.8 µM). actives 0.95% (n = 340,000);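 active = maximum activity change below -70%; inconclusive = maximum activity change from -70% to -50%; inactive = maximum activity change above -50%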;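 note: thallium influx rate constant from kinetic fluorescence after stimulation buffer; % is set by controls: 0 for no effect and ±100 for the full control effect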
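Normalized rate constant (relative to positive and negative DMSO controls) derived from a 2 min kinetic fluorescence read after stimulation; U2OS cells expressing the 3.1 isoform via virus at 1.77 x 10^8 /mL.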
p53 reactivator = mutant p53 re-activation in reporter cells; H1299 p53-A138V BP100-luciferase reporter, luminescence, 24 h; Potency, µM (series often up to 92.2 µM), for inactives: at the top dose activity change, positive = activation, hits mostly activators; actives 0.063% (n = 320,000); AID 504706; note: potency is the fitted concentration of half-maximal effect; % of control where 0% means no effect; nearly all actives have a fitted effect of over 45% in size
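p53-null H1299 cells stably carrying temperature-sensitive p53-A138V and a BP100-luciferase reporter were pinned with compounds (4-point, 1:5 series) and held 24 hrs at 37 deg C. Luminescence was read 10 min after detection reagent.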
TRPV1 PAM = enhances activation of the human vanilloid receptor TRPV1; actives 0.02% (n = 320,000); TRPV1-expressing cells, Fluo-8 calcium influx, capsaicin EC20 potentiation; AID 540277; potentiation, % at 8.33 µM; in the data active = potentiation above about 80%; inconclusive = between about 30% and that limit; note: 0% is about no effect
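TRPV1-expressing cells were cultured overnight at 35.5C and loaded with Fluo-8 calcium dye for 40 to 90 min at room temperature. After a 10 s baseline, compound was added and calcium influx was read kinetically for 3 min (ex 480/em 520 nm).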
ClpP mod = qHTS Assay for Activators of ClpP; ATP-dependent Clp protease proteolytic subunit (Bacillus subtilis (strain 168)), P80244; purified B. subtilis ClpP, FRET peptide cleavage, 20 min; Potency, µM (doses to about 57.5 µM), for inactives: top-dose activity change, negative = active; actives 1.9% (n = 340,000); AID 651965, 2013; active = well fitted falling curve with a large enough effect; inconclusive = small, poorly fitted or top-dose-only effect; inactive = no such curve, though single readings can be large or run the other way; note: potency is the fitted concentration of half-maximal effect; the source files actives as falling curves though it sought activators and does not explain the sign; nearly all actives have a fitted effect of over 65% in size
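Purified B. subtilis ClpP, 10 microg/mL final in Tris/HCl pH8 with KCl, BSA, glycerol and Tween-20, cleaved an Abz/nitrotyrosine-quenched decapeptide. Fluorescence (ex 320, em 430) was read at 0 and 20 min at room temperature. Delta was normalized to 5.8 microM ADEP and DMSO/no-enzyme controls.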
TRPV1 ag = activates the human vanilloid receptor TRPV1 | Q8NER1 | activation, % at 8.33 µM | actives 0.19% (n = 320,000) | TRPV1-expressing cells, Fluo-8 calcium influx, agonist mode | AID 540275; in the data active = activation above about 80%; inconclusive = between about 30% and that limit; note: 0% is about no effect
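Cells expressing TRPV1 were dye-loaded with Fluo-8 and read kinetically: 10 s baseline, 3 min after compound (agonist portion), then 2 min after EC20 capsaicin (allosteric enhancer portion). Calcium-bound dye fluorescence at 480/520 nm.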
ClpP inh valid = Bacillus subtilis ClpP inhibition, validated hit; shares compounds with ClpP mod; purified B. subtilis ClpP, FRET-FV substrate cleavage, 20 min; Potency, µM (top dose mostly 57.5 µM), inactives show at the highest dose activity change, negative = inhibition, actives largely listed as inhibitors; actives 40% (n = 470); note: potency is the fitted concentration of half-maximal effect; % is set by controls: 0 for no effect and ±100 for the full control effect; nearly all actives have a fitted effect of over 70% in size
An asterisk follows results filed as active; i = inactive; ? = inconclusive; . = not tested or not shown. In the library only some 2.6% were active in any assay of this set; here they are far more common. Unless noted, calls come from the whole dose curve; as a rule, active = well fitted curve in the direction sought with a large enough effect; inconclusive = small, poorly fitted or top-dose-only effect, or another doubt; inactive = no such curve, though single readings can be large; an effect the other way counts as inactive or inconclusive.

SMILES | hERG WT inh | KCNH2 3.1 inh | p53 reactivator | TRPV1 PAM | ClpP mod | TRPV1 ag | ClpP inh valid
Cc1ccc(S(=O)(=O)N2CCOCC2)cc1NC(=O)COC(=O)Cc1cccs1 | -2 | 8 | 3% | -4 | -7% | -3 | .
Cc1cc(C)cc(C(=O)N(Cc2ccco2)c2c(N)n(Cc3ccccc3)c(=O)[nH]c2=O)c1 | 3 | -11 | -3% | -1 | 10µM* | -1 | -1%
C=CCN1[C@@H](Cc2ccccc2)COCCS1(=O)=O | -6 | 20 | . | . | 1% | . | .
Cn1c(-c2ccccc2)cc2ccccc21 | -12 | -12 | 1% | 4 | 2% | 2 | .
CCCCNc1c(-c2ccc(OC)c(SC(C)CC)c2)nc2ccc(C)cn12 (configuration not stated) | -6 | -47 | 0% | . | 4% | . | .
C=CCN1[C@@H](C(C)C)COCCS1(=O)=O | . | . | . | . | -1% | . | .
CC(C)c1ccc(Nc2ncnc3c2c(-c2ccccc2)cn3-c2ccccc2)cc1 | . | . | . | . | 2.5µM* | . | 24µM*
Fc1ccc2nc(Nc3nc4c(F)cccc4s3)sc2c1 | -7 | -1 | ? | ? | 8.9µM* | -1 | 4.9µM*
CCCC(=O)N1CCC1(C)C(=O)Nc1ccc2nccnc2c1 (configuration not stated) | . | . | . | . | 4% | . | .
C[N+](C)(C)CCC(=O)N1C/C(=C/c2ccccc2)C(=O)/C(=C\c2ccccc2)C1 | -5 | . | . | . | 2% | . | .
COc1ccc(C(C(=O)NC2CCCC2)N(C(=O)c2ccco2)c2cc3c(cc2C(C)=O)OCO3)cc1 (configuration not stated) | 1 | -5 | -8% | -2 | 3.2µM* | 2 | 0%
O=S(=O)(Nc1cccc(-c2cn3cccnc3n2)c1)c1ccc(Cl)cc1 | -5 | -17 | -5% | 7 | 7.1µM* | 1 | 24µM*
COc1ccc(-c2coc3cc(OC(C)=O)c(OC)cc3c2=O)cc1 | -2 | 7 | ? | . | 34% | . | -6%
Cc1ccc(-c2c3c(=O)n(C)c(=O)n(C)c3cn2Cc2ccccc2)cc1 | -1 | -6 | -3% | 3 | -4% | 8 | .
COc1nc(Nc2ccc(-c3nc4ccccc4o3)cc2)nc(N2CCOCC2)n1 | -8 | -10 | . | . | 8.9µM* | . | 19µM*
COC(=O)Cc1ccc(OC2(C)CCN(Cc3ccc(-c4ccccn4)cc3)C2)cc1 (configuration not stated) | . | . | . | . | -2% | . | .
CCOC(=O)c1oc2ccccc2c1NC(=O)COc1cccc(OC)c1 | 0 | 12 | -1% | -11 | 48% | 1 | 19µM*
Cc1cc(C)cc(C(=O)n2nc(C)c(S(=O)(=O)N3CCOCC3)c2C)c1 | . | . | . | . | -1% | . | .
CCN(CC)CCCNC(=O)c1cnc(SC)nc1-c1ccccc1 | . | . | . | . | -2% | . | .
CC(Oc1ccccc1F)C(=O)N1CCC(c2nc3ccccc3o2)CC1 (configuration not stated) | . | . | . | . | -1% | . | .
CC1=C(c2ccc(C)cc2)S(=O)(=O)N(Cc2ccc(C(=O)NCc3ccccc3)cc2)C1=O | . | . | . | . | 5µM* | . | -2%
CCCC(=O)N1CCc2cc(OC)c(OC)cc2C1c1cc2cc3c(cc2[nH]c1=O)OCO3 (configuration not stated) | -10 | -2 | . | . | ? | . | .
CC(C)CCN1C(=O)c2ccccc2C1c1nnnn1C(C)C (configuration not stated) | . | . | . | . | 0% | . | .
O=C(NC1CCCCC1)c1ccc2c(c1)sc1nc(-c3ccc(F)cc3)cn12 | . | . | . | . | 10µM* | . | -8%
CCc1ccccc1NC(=O)c1nc2nc(C)cc(C(F)F)n2n1 | . | . | . | . | 2% | . | .
SMILES | hERG WT inh | KCNH2 3.1 inh | p53 reactivator | TRPV1 PAM | ClpP mod | TRPV1 ag | ClpP inh valid
Cc1cc(=O)n(C(C)C(=O)NCc2ccccc2Cl)c2c1c(C)nn2-c1ccccc1 (configuration not stated) | . | . | . | . | -11% | . | .
COCCCNC(=O)c1c(N)n(-c2ccccc2)c2nc3ccccc3nc12 | 7 | 8 | 0% | -31 | -20% | ? | .
O=C(Nc1nnc(-c2ccncc2)s1)C1CCCO1 (configuration not stated) | 7 | 7 | ? | -5 | 6.3µM* | 1 | 12µM*
COc1ccc(-c2nc3ccccc3s2)cc1NC(=O)c1cccc(F)c1 | . | . | . | . | 74% | . | ?
Cc1ccc(-n2c(-c3ccco3)nc3nc4ccccc4nc32)cc1F | 2 | -4 | 2% | 14 | 2.8µM* | 18 | ?
c1csc(-c2nc(NCC3CCCO3)c3ccccc3n2)c1 (configuration not stated) | 7 | -6 | -2% | -15 | -20% | ? | .
Fc1cc2nc(-c3ccncc3)[nH]c2cc1F | 4 | 13 | 29% | -43 | 3.2µM* | -1 | 17µM*
COc1ccc(-c2ccc(-c3nnc(Cc4ccc(OC)c(OC)c4)o3)cc2)cc1 | -6 | 5 | -2% | -2 | 2µM* | 17 | ?
Cc1cccc(Cc2nnc(CCC(=O)N(C)Cc3ccncc3C)o2)c1 | 5 | -2 | -1% | -5 | . | -2 | .
COc1ccc(-c2c(C#N)c(SCC(=O)Nc3cccc(Cl)c3)nc(C)c2C(=O)Nc2ccccc2)cc1OC | . | . | . | . | 4% | . | .
COc1ccc(C)cc1S(=O)(=O)NC1CCCCC1C (configuration not stated) | 0 | 14 | -4% | -8 | 209% | 12 | -1%
CC(C)NC(=O)C1CCN(C(=O)N2CCOc3ccc(Cl)cc32)CC1 | . | . | . | . | -3% | . | .
CCN(CC)CCCNC(=O)c1cn(CCOC)c(=O)c2c1c1ccccc1n2C | -1 | 3 | -2% | 7 | 10µM* | 1 | 22µM*
COc1cccc2c1cc1c(=O)n(CC(=O)NCc3ccco3)nc(C)n12 | . | . | . | . | 3.5µM* | . | ?
Cc1cc(=O)oc2c(C)c(OC(=O)c3ccco3)ccc12 | -3 | 4 | . | . | 32% | . | 7%
CCOC(=O)c1c(NC(=O)c2cc(Cl)ccc2Cl)sc2c1CCCC2 | . | . | . | . | -1% | . | .
Cn1nnc2c(N3CCN(c4ccccc4Cl)CC3)ncnc21 | . | . | . | . | -2% | . | .
CC1CCN(C(=O)COc2ccc(S(=O)(=O)N3CCCC3)cc2)CC1 | 4 | -20 | 9% | -16 | . | 13 | .
Cc1ccc(NC(=O)Cn2c(=O)n(CCC(C)C)c(=O)c3cccnc32)cc1C | . | . | . | . | 71% | . | 5%
CCOC(=O)c1c(C)[nH]c(C(=O)OCC(=O)NCc2ccco2)c1C | -10 | 4 | . | . | 2% | . | .
